This note sets out measurements from PubChem BioAssay AID1117319 (Southern Research Institute, 2015).

The whole screen tested about 260,000 compounds, of which about 1,500 (0.58%) were called active. Another 5% or so got no clear call; they are omitted.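 How the source made its calls: active means inhibition above a set limit at one or more doses, reproduced on every date tested; inconclusive means results disagree between test dates, or hit never tested in dose response; inactive means the rest.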 These entries were drawn from the full list. Measured potencies and affinities stand elsewhere.

The target of this assay is Virion infectivity factor (Human immunodeficiency virus type 1 group M subtype B (isolate BH10)) + Virion infectivity factor (Human immunodeficiency virus type 1 group M subtype B (isolate BRU/LAI)) + Virion infectivity factor (Human immunodeficiency virus type 1 group M subtype B (isolate PCV12)) + Virion infectivity factor (Human immunodeficiency virus type 1 group M subtype B (isolate HXB2)) + DNA dC->dU-editing enzyme APOBEC-3G (Homo sapiens) (UniProt P69720+P69721+P69722+P69723+Q9HC16). Description: HIV-1 Vif–A3G interaction blockers – biochemical, TR-FRET, GST-Vif 1-94, biotin-A3G peptide, dose response retest, primary screen (AID 1117319).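 Further: Vif residues 1-94 fused to GST binding biotinylated APOBEC3G peptide 110-148; 0% = full assay without inhibitor and 100% = GST in place of GST-Vif.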 As to conditions: TR-FRET GST-Vif / biotin-A3G peptide binding; hits give high values. (TR-FRET usually uses a lanthanide donor and a delayed reading to cut background.)
Turning to `CN1CCN(C(=O)c2ccc3nc(-c4ccccc4)c(-c4ccccc4)nc3c2)CC1`, the inhibition was 5.63% (inactive).
Next, `O=C(c1ccco1)N1CCN(c2ncccn2)CC1`: 5.99% (inactive); `O=C(c1cccc(C(=O)N2CCN(c3ncccn3)CC2)c1)N1CCN(c2ncccn2)CC1`: 17.4% (inactive).
Then `CCN1CCN(C(=O)c2ccc3nc(-c4ccccc4)c(-c4ccccc4)nc3c2)CC1`, with -0.29% (inactive); and `O=C(COc1ccccc1)NC(Cc1c[nH]c2ccccc12)C(=O)O` (centres undefined), with 7.79% (inactive); and `c1ccc(-c2noc(CCC3CCCC3)n2)cc1`, with -1.6% (inactive).
Then `Cc1c(C(=O)N2CCCCCC2)oc2ccccc12`, with 30.7% (inactive); and `Cc1cc(C)nc(N/N=C/c2ccc(Cl)cc2)n1`, with -3.39% (inactive); and `Cc1cc(C)nc(NN=CC2=C(N3CCOCC3)/C(=C/c3ccc(Cl)cc3)CC2)n1`, with 17.2% (inactive).
As to `COC(CNC(=O)c1ccc(CS(=O)(=O)c2c(Cl)cccc2Cl)o1)OC`, the inhibition is -0.54% (inactive).
Next, `CN(C)CCNC(=O)c1ccc(CS(=O)(=O)c2c(Cl)cccc2Cl)o1`: 3.4% (inactive).
Next, `CC(=O)c1cccc(NC(=O)N2CCCC2C(=O)NC2CCCCC2)c1` (centres undefined): -4.16% (inactive).
As for `CCOc1ccc2nc(NC(=O)CSc3nc4c(c(=O)n(C)c(=O)n4C)n3C(C)C)sc2c1`, the inhibition is 18.8% (inactive).
`O=C(c1cccc(C(=O)N2CCN(c3ccccc3F)CC2)c1)N1CCN(c2ccccc2F)CC1`: the inhibition is -8.59% (inactive).
In the case of `CCC(=O)c1ccc(N2CCN(C(=O)c3cccc(F)c3)CC2)c(F)c1`, the inhibition was -9.86% (inactive).
Next, `CCOC(=O)C1CCN(CC(O)COCc2ccc(Cl)cc2)CC1` (centres undefined): 8.82% (inactive).
On to `O=S(=O)(/C=C/c1ccccc1)N1CCN(c2cccc(Cl)c2)CC1`, for which the inhibition was -3.95% (inactive).
Then `O=C(Nc1ccc(F)cc1F)c1cc(-c2ccco2)on1`, with 5.56% (inactive); and `O=C(Nc1nnc(-c2ccco2)s1)C1CC1`, with 12.1% (inactive).
Next, `Cc1ccc(C(=O)Nc2nc(-c3ccco3)c(-c3ccco3)s2)o1`: 23.7% (inactive).
Then `CS(=O)(=O)c1ccc2nc(NC(=O)c3ccco3)sc2c1`, with 8.25% (inactive); and `O=C(Nc1nnc(-c2ccco2)s1)C1CCCCC1`, with 22.7% (inactive).
Consider `COc1ccc(C(=O)Nc2nnc(-c3ccco3)s2)cc1`, for which the inhibition was -3.84% (inactive).
Then `O=C(NC(=S)Nc1nc2ccc(F)cc2s1)c1ccco1`, with 9.98% (inactive); and `O=C(Nc1nc(-c2cccs2)c(-c2ccccc2)s1)c1ccco1`, with 2.82% (inactive).
Then `COc1ccc(CNC(=O)N[C@@H](CC(C)C)C(=O)O)cc1OC`, with -2.37% (inactive); and `CCCc1cc(=O)[nH]c(SCC(=O)NCC2COc3ccccc3O2)n1` (centres undefined), with -7.96% (inactive).
Turning to `COc1cnc(-c2ccccn2)[nH]c1=O`, the inhibition was 2.61% (inactive).
Consider `O=C(Cn1nnc(-c2ccccc2F)n1)NCc1ccco1`, for which the inhibition is 10.4% (inactive).
Then `COc1ccc(CCNS(=O)(=O)c2ccc(OC)cc2)cc1`, with -5.66% (inactive).
Next, `Cc1[nH]c2ccc(Br)cc2c(=O)c1CN1CCCCCC1`: -12.9% (inactive); `CC1CCCN(S(=O)(=O)Cc2ccc(Cl)cc2)C1` (centres undefined): 4.49% (inactive).
Then `COc1ccc(COc2ccsc2C(=O)Nc2ccc(Cl)cc2)cc1`, with -8.53% (inactive); and `Cc1ccc2cccc(O)c2[n+]1[O-]`, with 18.8% (inactive).
With `[O-][n+]1cccc2cccc(O)c21`, the inhibition was -10.3% (inactive).
Next, `C/C(=N\NC=O)c1ccncc1`: -3.47% (inactive); `COc1ccc(CC(=O)N(C)C2CCCCC2)cc1S(=O)(=O)N1CCOCC1`: 1.22% (inactive); `COc1ccc2[nH]c(C)cc(=O)c2c1`: -0.89% (inactive).
In the case of `Cc1ccc(C)c2c1c1ccccc1n2C`, the inhibition was -3.59% (inactive).
Then `COc1ccc2c(c1)c1ccccc1n2C`, with 1.57% (inactive).
Regarding `Cc1ccc2c(C)c(C)c(=O)n(C)c2c1`, the inhibition was -6.81% (inactive).
Next, `COc1ccc2c(OC)cc(=O)n(C)c2c1`: 6.19% (inactive); `Cc1ccc2c(c1)c1c(n2C)C(=O)CCC1`: -2% (inactive); `COc1ccc2[nH]c3ccccc3c2c1`: 1.16% (inactive).
In the case of `Cc1cc(=O)n(C)c2ccccc12`, the inhibition is -5.08% (inactive).
Regarding `Cc1c(NC(=O)c2cc(-c3ccccc3)nc3ccccc23)c(=O)n(-c2ccccc2)n1C`, the inhibition was -2.43% (inactive).
Next, `CC1=C(C(=O)OCc2ccccc2)C(c2ccccc2Br)NC(=O)N1` (centres undefined): -2.14% (inactive); `COc1ccccc1C(O)(c1ccccc1)C(CN1CCOCC1)c1ccccc1` (centres undefined): 3.77% (inactive).
Next, `COc1ccc(NC(=O)c2cc(-c3ccccc3)nc3c2c(C)nn3-c2ccccc2)c(OC)c1`: 1.03% (inactive); `COC(=O)Cc1[nH]nc2c1C(C1C=CCCC1)C(C#N)=C(N)O2` (centres undefined): 7.26% (inactive); `COc1ccc(C2/C=C\CN(C(=O)C3CC3)[C@H](Cc3ccccc3)C(=O)N2Cc2ccc(F)cc2)cc1` (some centres undefined): 7.45% (inactive).
Then `CC1CCN(C(=O)CSc2nnc(-c3ccncc3)n2C)CC1`, with 8.77% (inactive); and `COc1cc(OC)cc(C(=O)NC2CCN(CCCOc3ccccc3)CC2)c1`, with -2.34% (inactive); and `CCN(CC(=O)Nc1ccc(NC(C)=O)cc1)C(=O)c1ccc2ccccc2c1`, with 8.12% (inactive).
As for `Nc1c(C(=O)CSc2nnc(-c3ccccc3F)o2)c(=O)[nH]c(=O)n1C1CC1`, the inhibition is -9.99% (inactive).
Next, `Cn1c2ccccc2c2c(=O)oc3ccccc3c21`: -5.39% (inactive); `CC(=O)n1c2ccccc2c2c1c1ccccc1n2C`: -6.7% (inactive); `CCOc1ccccc1NC(=O)Nc1cccc(S(N)(=O)=O)c1`: 1.28% (inactive).
Next, `O=C(/C=C/c1ccccc1)c1ccc2c(c1)OCO2`: -5.81% (inactive); `CCOc1ccc(-n2c(=O)c3c4c(sc3n(CC(=O)NCc3ccco3)c2=O)CCC4)cc1`: -4.88% (inactive); `Cc1sc2c(c1C)c(=O)n(-c1ccc(F)cc1)c(=O)n2CC(=O)NCc1ccco1`: -4.06% (inactive).
Then `CCOC(=O)N1C/C(=C\c2ccccc2)C(=O)/C(=C/c2ccccc2)C1`, with 1.34% (inactive).
Consider `C=CC(=O)N1C/C(=C/c2ccccc2)C(=O)/C(=C\c2ccccc2)C1`, for which the inhibition is 6.41% (inactive).
Regarding `CC(C)CCNC(=O)C(=O)NCc1ccccc1`, the inhibition was 21.7% (inactive).
Then `COc1ccc(NC(=O)COC(=O)CCSc2ccccc2)cc1`, with -0.53% (inactive).
`COc1ccc(NC(=O)CCSc2ccc(F)cc2)cc1`: the inhibition was 29.9% (inactive).
Turning to `CC(=O)c1ccc(OCc2cc(C(=O)N3CCC[C@H]3CO)no2)cc1`, the inhibition was 1.22% (inactive).
Then `CCn1c(COc2ccc3c(c2)OCO3)nnc1SCC(=O)O`, with -4.1% (inactive); and `CCn1c(COc2ccc3c(c2)OCO3)nnc1SCC(=O)c1ccccc1`, with 9% (inactive); and `O=C(/C=C/c1ccccc1Cl)Nc1ccccc1`, with -7.35% (inactive).
Then `COCCOc1ccc(C(F)(F)F)cc1N`, with 16.5% (inactive); and `Nc1cc(OCC(F)(F)F)cc(OCC(F)(F)F)c1`, with 2.81% (inactive); and `C=CCSc1nc2c(c(=O)[nH]c(=O)n2C)n1Cc1ccc(C)cc1`, with 1.91% (inactive).
Next, `CN1c2ccsc2/C(=N/Nc2ccc(F)cc2)CS1(=O)=O`: 12.5% (inactive).
As for `Cc1cc(NC(=O)CSc2nc3ccccc3c(=O)n2C2CCCC2)no1`, the inhibition was 3.03% (inactive).
`CN(C)c1ccc(NC(=O)CSc2nc3ccccc3c(=O)n2CC2CCCO2)cc1` (centres undefined): the inhibition was 1.51% (inactive).
Regarding `CCOC(=O)N1CCN(C(=O)CN(CC)S(=O)(=O)c2cc(C)ccc2OC)CC1`, the inhibition was -2.01% (inactive).
Then `O=[N+]([O-])c1ccccc1Nc1ccccc1[N+](=O)[O-]`, with -5.54% (inactive); and `CC(=O)Nc1ccc2c3c(ccc([N+](=O)[O-])c13)CC2`, with 1.46% (inactive); and `COc1ccc(CCC(=O)N2CCCSC2=Nc2ccc(C(C)=O)cc2)cc1`, with 11.6% (inactive).
Then `O=C(O)c1cccc2c1-c1ccc(Cl)cc1C2`, with -7.17% (inactive); and `O=C1Cc2cc(O)ccc2O1`, with -1.58% (inactive).
Next, `Cc1cc2c(OCC(O)CN3CCCC3)cccc2[nH]1` (centres undefined): 2.52% (inactive); `O=C(CCCc1cccs1)Nc1nc2c(s1)CCCC2`: 12.6% (inactive).
In the case of `CCOC(=O)c1ccc(NS(=O)(=O)c2ccc3[nH]c(=O)[nH]c3c2)cc1`, the inhibition is 5% (inactive).
Next, `CCOC(=O)c1ccc(NS(=O)(=O)c2ccc3c(c2)oc(=O)n3C)cc1`: 69.3% (inactive); `O=C(O)c1cc(OCc2ccccc2)cc(OCc2ccccc2)c1`: 1.18% (inactive).
Next, `Cc1[nH]ccc(=O)c1OCc1ccccc1`: 6.47% (inactive).
Then `CCOc1cc(/C=C2/SC(=S)N(Cc3ccccc3)C2=O)ccc1O`, with 6.48% (inactive); and `Cc1ccc(NC(=O)CSc2nnc(CNC(=O)c3ccco3)n2C)cc1C`, with -4.15% (inactive).
As to `O=C(COC(=O)C1CC2CCCC(C1)C2=O)NNC(=O)c1ccccc1Br` (centres undefined), the inhibition is -2.58% (inactive).
Next, `COC(=O)[C@]1(C)N[C@H](CN(C)S(=O)(=O)c2ccc(C(C)(C)C)cc2)[C@@H]2C(=O)N(C)C(=O)[C@@H]21`: 3.98% (inactive); `Cc1ccc(C(=O)N/C(=C/c2ccco2)C(=O)NC2CCS(=O)(=O)C2)cc1` (centres undefined): -1.97% (inactive); `Cc1ccc(/C=C2\SC(=S)N(C3CCS(=O)(=O)C3)C2=O)cc1` (centres undefined): 6.18% (inactive).
With `O=C1/C(=C/c2ccccc2)SC(=S)N1C1CCS(=O)(=O)C1` (centres undefined), the inhibition is -6.69% (inactive).
Then `Cc1ccc(/C=C2\SC(=S)N(C3CCS(=O)(=O)C3)C2=O)o1` (centres undefined), with -0.73% (inactive).
Next, `Cc1cc(C)n(/N=C/c2ccco2)c(=O)c1C#N`: 11.3% (inactive); `O=C1/C(=C/c2cccs2)SC(=S)N1C1CCS(=O)(=O)C1` (centres undefined): 0.42% (inactive); `CC1c2ccccc2N(NC(=O)Cc2ccccc2)C1C` (centres undefined): 1.5% (inactive).

As usually defined, the inhibition is the drop in the measured response relative to a control, in per cent.
